# Activity calls are given as the source filed them. Unless noted, no rule for the calls is given here.
# Experiments:
# [1] = tested on: Wnt5a (protein binding on small-molecule microarray); experiment: Wnt5a binders on small-molecule microarray, primary screen, biophysical, 635/667 nm fluorescence (AID 1142); conditions: 635 nm fluorescence, higher = more signal;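 also: fluorescence read at 667 nm with signal to noise per printed feature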
# [2] = cell viability in Huh7 cells, primary screen, cytotoxicity control for HCV replication inhibitor project, CellTiter-Glo luminescence, basal, 48 h (AID 1143); conditions: Huh7 HCV replicon, higher = more signal, called active from +8 up or from −8 down;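 also: Huh7 hepatoma cells carrying a hepatitis C replication reporter with no stimulus; test concentration not given here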
# [3] = P. aeruginosa biofilm formation inhibitors, primary screen, PAO1 strain, BacTiter-Glo luminescence, LB-PBS (AID 1144); conditions: 12 h, higher = more signal
# [4] = CREB reporter modulators without forskolin, primary screen, cell-based, PC12, CRE-LacZ reporter, unstimulated (AID 1145); conditions: no forskolin, luminescence, 4.5 h, higher = more signal, called active from +8 up or from −8 down
# [5] = CREB reporter modulators under forskolin, primary screen, cell-based, PC12, CRE-LacZ reporter, forskolin-stimulated (AID 1146); conditions: luminescence, 4.5 h, higher = more signal, called active from +8 up or from −8 down;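 also: PC12 cells with 6xCRE LacZ reporter stimulated by forskolin 10 µM; beta-galactosidase reporter signal reflecting CREB driven transcription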
# [6] = biological target: Streptavidin (Streptomyces avidinii) (UniProt P22629); experiment: streptavidin binders on small-molecule microarray, primary screen, artefact control for SMM compound annotation, biophysical, 635/667 nm fluorescence (AID 1147); conditions: streptavidin binding, higher = more signal;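 also: signal reflects streptavidin binding to arrayed compounds as a control protein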
# Sequence of Streptavidin (Streptomyces avidinii) (P22629 whole entry, looked up): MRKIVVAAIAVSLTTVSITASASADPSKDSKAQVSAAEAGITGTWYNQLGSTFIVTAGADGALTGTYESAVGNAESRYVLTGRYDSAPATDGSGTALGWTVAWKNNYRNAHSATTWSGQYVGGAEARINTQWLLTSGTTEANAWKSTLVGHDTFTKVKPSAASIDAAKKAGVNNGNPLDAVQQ
# [7] = small-molecule binders of probe aInhba, primary screen, biochemical, small-molecule microarray, 635/667 nm fluorescence (AID 1148); conditions: higher = more signal;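 also: score merges 667nm spot fluorescence with signal-to-noise for antibody binding to printed compounds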
# [8] = biological target: Torsin-1A (Homo sapiens) (UniProt O14656); experiment: torsin A binders from cell lysate, primary screen, small-molecule microarray, wild-type, 635/667 nm (AID 1149); conditions: COS7 hTOR1A-WT lysate, 635 nm fluorescence, higher = more signal
# Sequence of Torsin-1A (Homo sapiens) (O14656 whole entry, looked up): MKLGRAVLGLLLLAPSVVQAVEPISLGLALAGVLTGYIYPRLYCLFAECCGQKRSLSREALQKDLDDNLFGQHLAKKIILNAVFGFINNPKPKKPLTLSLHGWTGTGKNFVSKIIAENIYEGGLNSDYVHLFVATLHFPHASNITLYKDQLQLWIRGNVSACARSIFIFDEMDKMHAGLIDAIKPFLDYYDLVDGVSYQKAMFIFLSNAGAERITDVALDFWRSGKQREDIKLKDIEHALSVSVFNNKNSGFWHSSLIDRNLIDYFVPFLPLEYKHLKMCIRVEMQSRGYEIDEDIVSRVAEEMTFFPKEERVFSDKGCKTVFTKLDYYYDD
# [9] = biological target: Torsin-1A (Homo sapiens) (UniProt O14656); experiment: small-molecule binders of mutant TOR1A in lysate, primary screen, cell lysate, small-molecule microarray, COS7 lysate, 635/667 nm fluorescence (AID 1150); conditions: COS7 hTOR1A mutant lysate, 635 nm fluorescence, higher = more signal;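 also: score pools 667 nm emission and signal to noise measuring lysate protein binding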
# [10] = tested on: Sonic hedgehog protein (Shh); experiment: small-molecule binders of Shh protein, primary screen, biochemical, small-molecule microarray, 635/667 nm fluorescence (AID 1151); conditions: small-molecule microarray binding, 635 nm fluorescence; higher = more signal;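 also: Shh protein binding to compounds spotted on small-molecule microarray slides; score combines spot fluorescence intensity with signal-to-noise across triplicate slides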
# [11] = E. coli DRC41 culture turbidity changes, primary screen, E. coli filamentation inducer project, strain DRC41, OD650, 48 h (AID 1152);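 also: E. coli MC1000 strain DRC41 lacking acrAB efflux pump and sulA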; conditions: E. coli DRC41 (acrAB sulA), higher = more signal, called active from +8 up or from −8 down
# [12] = small-molecule binders of probe aLefty1, primary screen, biochemical, small-molecule microarray, 635/667 nm fluorescence (AID 1153); conditions: higher = more signal;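 also: score merges spot fluorescence with signal-to-noise ratio from the scanned slide images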
# [13] = PSAC antagonists in infected red cells, primary screen, cell-based, P. falciparum Indochina, OD700, 1 h (AID 1154); conditions: P. falciparum Indochina infected RBC osmotic lysis, higher = more signal, called active from +8 up or from −8 down
# [14] = PSAC antagonists in infected red cells, primary screen, cell-based, P. falciparum Indochina, OD700, 2 h (AID 1155);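 also: lysis reports solute entry through the parasite surface anion channel PSAC; channel blockers reduce lysis of infected cells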; conditions: P. falciparum Indochina infected erythrocytes, osmotic lysis OD700; higher = more signal, called active from +8 up or from −8 down
# [15] = osmotic lysis modulators in infected erythrocytes, primary screen, PSAC antagonist project, cell-based, P. falciparum Indochina, OD700, 3 h (AID 1156); conditions: higher = more signal, called active from +8 up or from −8 down
# [16] = PSAC antagonists in infected red cells, primary screen, cell-based, P. falciparum Indochina, OD700, 18 h (AID 1157); conditions: P. falciparum Indochina infected erythrocytes, osmotic lysis OD700, 18 h; higher = more signal, called active from +8 up or from −8 down
# [17] = modulators of S6 phosphorylation in cells, primary screen, cell-based, A549, cytoblot, luminescence, serum-stimulated (AID 1158); conditions: A549 phospho-S6 cytoblot, 5 h, higher = more signal;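 also: serum-stimulated A549 lung adenocarcinoma cells; signal is phosphorylated S6 detected by cytoblot immunostaining with HRP secondary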
# [18] = biological target: NADPH oxidase 2 (Homo sapiens) (UniProt P04839); experiment: NOX2-dependent H2O2 signal modulators, primary screen, NOX inhibitor project, cell-based, HEK293-NOX2, PMA-stimulated, Amplex Red fluorescence (AID 1159); conditions: 45 min, higher = more signal, called active from +8 up or from −8 down; also: test concentration not given here
# Sequence of NADPH oxidase 2 (Homo sapiens) (P04839 whole entry, looked up): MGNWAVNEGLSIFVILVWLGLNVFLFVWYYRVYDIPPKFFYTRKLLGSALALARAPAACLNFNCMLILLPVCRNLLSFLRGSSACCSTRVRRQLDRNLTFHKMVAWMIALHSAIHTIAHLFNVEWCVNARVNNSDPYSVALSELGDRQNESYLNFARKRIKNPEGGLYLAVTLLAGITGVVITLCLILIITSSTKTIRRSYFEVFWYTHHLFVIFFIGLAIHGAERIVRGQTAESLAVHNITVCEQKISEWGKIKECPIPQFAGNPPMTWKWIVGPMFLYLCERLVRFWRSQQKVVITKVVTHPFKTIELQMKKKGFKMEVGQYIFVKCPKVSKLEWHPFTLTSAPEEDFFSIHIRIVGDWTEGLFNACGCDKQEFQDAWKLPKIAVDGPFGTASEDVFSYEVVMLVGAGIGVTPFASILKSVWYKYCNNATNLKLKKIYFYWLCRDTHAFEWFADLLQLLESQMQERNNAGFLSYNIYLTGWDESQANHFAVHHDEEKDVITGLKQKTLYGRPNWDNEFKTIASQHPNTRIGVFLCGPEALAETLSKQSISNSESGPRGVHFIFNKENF
# [19] = biological target: NADPH oxidase 4 (Homo sapiens) (UniProt Q9NPH5); experiment: NOX4-dependent H2O2 signal modulators, primary screen, NOX inhibitor project, cell-based, HEK293-NOX4, tetracycline-induced, Amplex Red fluorescence (AID 1160); conditions: 45 min, higher = more signal, called active from +8 up or from −8 down
# Sequence of NADPH oxidase 4 (Homo sapiens) (Q9NPH5 whole entry, looked up): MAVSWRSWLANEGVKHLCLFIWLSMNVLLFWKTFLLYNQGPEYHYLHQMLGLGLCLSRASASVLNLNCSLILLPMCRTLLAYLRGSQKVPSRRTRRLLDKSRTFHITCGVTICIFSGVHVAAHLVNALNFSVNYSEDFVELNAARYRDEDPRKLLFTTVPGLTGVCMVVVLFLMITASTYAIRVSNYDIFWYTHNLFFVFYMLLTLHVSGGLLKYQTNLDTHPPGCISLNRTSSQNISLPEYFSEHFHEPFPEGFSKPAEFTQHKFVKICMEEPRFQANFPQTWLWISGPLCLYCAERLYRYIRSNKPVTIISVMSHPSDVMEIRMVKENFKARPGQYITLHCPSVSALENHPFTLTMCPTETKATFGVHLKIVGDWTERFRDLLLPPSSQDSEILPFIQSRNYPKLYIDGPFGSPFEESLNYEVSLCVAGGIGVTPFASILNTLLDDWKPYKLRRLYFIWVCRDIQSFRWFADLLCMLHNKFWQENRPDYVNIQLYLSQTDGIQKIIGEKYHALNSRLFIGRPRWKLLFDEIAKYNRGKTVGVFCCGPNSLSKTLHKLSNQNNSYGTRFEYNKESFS
# [20] = biological target: NADPH oxidase 5 (Homo sapiens) (UniProt Q96PH1); experiment: NOX5-dependent H2O2 signal modulators, primary screen, NOX inhibitor project, cell-based, HEK293-NOX5, Amplex Red fluorescence (AID 1161); conditions: HEK293-NOX5, ionomycin, 45 min, higher = more signal
# Sequence of NADPH oxidase 5 (Homo sapiens) (Q96PH1 whole entry, looked up): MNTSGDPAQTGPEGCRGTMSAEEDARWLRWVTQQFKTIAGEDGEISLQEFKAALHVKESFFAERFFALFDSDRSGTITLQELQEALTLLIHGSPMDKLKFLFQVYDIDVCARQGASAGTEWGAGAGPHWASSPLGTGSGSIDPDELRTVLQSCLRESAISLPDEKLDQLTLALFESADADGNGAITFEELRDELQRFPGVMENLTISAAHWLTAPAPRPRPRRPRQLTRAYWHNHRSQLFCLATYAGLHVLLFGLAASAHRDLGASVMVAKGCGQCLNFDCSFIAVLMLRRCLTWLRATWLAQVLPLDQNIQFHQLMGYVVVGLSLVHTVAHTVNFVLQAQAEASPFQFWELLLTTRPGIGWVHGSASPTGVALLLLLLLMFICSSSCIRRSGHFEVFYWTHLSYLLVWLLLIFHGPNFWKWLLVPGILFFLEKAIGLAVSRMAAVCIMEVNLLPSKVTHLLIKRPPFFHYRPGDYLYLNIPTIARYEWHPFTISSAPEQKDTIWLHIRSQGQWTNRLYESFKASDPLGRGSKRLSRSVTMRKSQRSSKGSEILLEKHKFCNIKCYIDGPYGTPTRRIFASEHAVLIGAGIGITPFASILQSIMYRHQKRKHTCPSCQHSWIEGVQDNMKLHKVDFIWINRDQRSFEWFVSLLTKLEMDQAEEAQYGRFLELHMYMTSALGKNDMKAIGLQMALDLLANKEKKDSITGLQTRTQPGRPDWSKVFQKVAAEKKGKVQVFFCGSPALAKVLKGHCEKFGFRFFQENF
SMILES,composite z-score [1],z-score [2],z-score [3],z-score [4],z-score [5],composite z-score [6],composite z-score [7],composite z-score [8],composite z-score [9],composite z-score [10],z-score [11],composite z-score [12],z-score [13],z-score [14],z-score [15],z-score [16],z-score [17],z-score [18],z-score [19],z-score [20]
[N-]=[N+]=NCc1ccccc1[C@@H]1OC(c2ccc(OCCCO)cc2)=N[C@]1(Cc1ccccc1N=[N+]=[N-])C(=O)N1CCCCC1,0.0032,-1.91 (inactive),-0.166 (inactive),-0.753 (inactive),-0.189 (inactive),1.58,0.329,0.133,1.31,0.0257,0.155 (inactive),0.358,16.3 (active),2.78 (inactive),1.15 (inactive),0.86 (inactive),0.0177,-1.45 (inactive),0.924 (inactive),1.17
COC(=O)c1c2oc(c1C(=O)OC)C(=O)N1CCC[C@H]1Cn1nncc1CN(Cc1ccccc1)C(=O)N[C@H](CO)CC2,0.533,0.246 (inactive),-0.294 (inactive),0.251 (inactive),-0.147 (inactive),0.0789,-0.0448,-0.14,-0.0715,0.658,1.53 (inactive),0.0429,0.834 (inactive),0.609 (inactive),-0.418 (inactive),0.924 (inactive),0.429,-0.521 (inactive),0.556 (inactive),1.19
O=C(N1CCOCC1)[C@@]1(CCS(=O)(=O)c2ccccc2)N=C(c2ccc(OCCCO)cc2)O[C@H]1c1ccccc1,0.465,-1.48 (inactive),0.201 (inactive),0.0127 (inactive),-0.0526 (inactive),2.39,0.3,0.411,0.767,-0.514,0.276 (inactive),0.446,30.2 (active),27.8 (active),0.265 (inactive),5.34 (inactive),-0.679,0.386 (inactive),1.75 (inactive),1.97
C[C@]1(C(=O)NCCN2CCOCC2)c2ccccc2C(=O)N(Cc2cc(F)cc(C(F)(F)F)c2)[C@H]1c1ccc(CO)cc1,-0.187,-1.39 (inactive),-1.32 (inactive),-0.385 (inactive),-0.909 (inactive),0.0519,0.027,1.82,1.84,1.86,1.28 (inactive),0.0892,5.73 (inactive),0.651 (inactive),1.24 (inactive),0.28 (inactive),0.523,0.51 (inactive),0.798 (inactive),-0.291
NC(=O)NCC#Cc1ccc2c(c1)[C@]1(C(=O)N2)[C@H](C(=O)N2CCN(c3ncccn3)CC2)[C@H]2C(=O)O[C@H](c3ccccc3)[C@H](c3ccccc3)N2[C@@H]1c1ccc(OCCO)cc1,0.388,0.0749 (inactive),-0.534 (inactive),-0.231 (inactive),0.156 (inactive),0.644,0.0391,0.237,0.875,0.963,0.682 (inactive),0.309,5.91 (inactive),1.66 (inactive),-0.015 (inactive),0.689 (inactive),-0.24,1.44 (inactive),1.1 (inactive),1.12
Cc1ccc(C(C)CC(O)C2C=CC3C(=O)N(c4ccccc4)C(=O)C3N2Nc2ccc(C#N)cc2)o1 (stereo not given),0.303,-1.18 (inactive),-0.194 (inactive),-0.333 (inactive),-0.306 (inactive),1.1,0.027,0.279,0.443,0.218,0.249 (inactive),0.198,7.4 (inactive),0.478 (inactive),0.45 (inactive),-0.397 (inactive),0.729,-2.43 (inactive),-3.34 (inactive),-2.6
COc1cc(NN2C(C(O)c3cc(OC)c(OC)c(OC)c3)C=CC3C(=O)N(c4ccccc4)C(=O)C32)cc(OC)c1OC (stereo not given),0.582,-2.99 (inactive),-0.24 (inactive),0.243 (inactive),-0.0967 (inactive),1.8,0.867,-0.152,0.816,-0.317,-1.78 (inactive),1.02,2.73 (inactive),-0.577 (inactive),1.27 (inactive),-1.19 (inactive),1.07,-3.35 (inactive),-4.26 (inactive),-6.87
NCCCCCNC(=O)[C@@H]1C[C@@H]2C(=O)N3CCC[C@H]3C(=O)N2[C@@H]1c1ccc(O)cc1,0.446,-0.406 (inactive),-0.113 (inactive),0.143 (inactive),-0.707 (inactive),1.11,0.0706,0.778,1.1,0.468,0.524 (inactive),1.08,1.9 (inactive),0.106 (inactive),-0.696 (inactive),0.277 (inactive),-0.596,0.105 (inactive),-1.53 (inactive),0.0464
C=CCNC(=O)[C@@H]1[C@H]2C(=O)O[C@H](c3ccccc3)[C@H](c3ccccc3)N2[C@H](c2ccc(O)cc2)[C@@]12C(=O)N(C(=O)OCCOC)c1ccc(C#CCCO)cc12,0.905,-0.2 (inactive),0.171 (inactive),-0.337 (inactive),0.243 (inactive),0.945,0.198,0.463,0.235,2.07,-0.181 (inactive),0.0911,2.22 (inactive),0.517 (inactive),0.0855 (inactive),0.121 (inactive),0.0918,0.982 (inactive),0.194 (inactive),1.06

# Source: PubChem BioAssay
